# Where “and” joins values, the source holds several entries; their conditions need not be identical. Equal values may be shown once. Records with an inconclusive call do not appear. Where a call stands in place of a potency, no number is given. More than one record can exist for a structure, and the calls need not agree. Calls of active or inactive are those of the source. Unless noted, calls follow the shape of the dose curve; as a rule, active = well fitted curve in the direction sought with a large enough effect in the repeat runs; inconclusive = weak or mixed curves; inactive = no such curve, though single readings can be large; an effect the other way counts as inactive or inconclusive.
# Legend:
# [1] = qHTS assay to identify small molecule agonists of the estrogen receptor alpha (ER-alpha) signaling pathway in the presence of an antagonist - cell viability counter screen (AID 1259386);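 also: cells exposed to compounds for 22 h at 37 °C before the viability read; nearly all actives have a fitted effect of over 30% in size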; also: potency is read from the fitted curve at half-maximal effect
# In short: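 In this counter screen, compound effects on VM7Luc4E2 viability were tested in the presence of the antagonist ICI-182,780 at 10.0nM final. Compounds were dosed at 15 concentrations, exposure lasted 22hr, and the CellTiter-Fluor signal was read.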
# [2] = qHTS assay to identify small molecule antagonists of the progesterone receptor (PR) signaling pathway - cell viability counter screen (AID 1346798); also: nearly all actives have a fitted effect of over 50% in size; also: potency is read from the fitted curve at half-maximal effect
# In short: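 PR-UAS-bla HEK293T cells in medium with 2% charcoal-stripped FBS were treated with compounds plus R5020 for 16 hr at 37C. Cell viability was then read by CellTiter-Glo luminescence after 30 min at room temperature in the same wells.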
# [3] = qHTS assay to identify small molecule agonists of the progesterone receptor (PR) signaling pathway - cell viability counter screen (AID 1346799; calls by dose curve; also: nearly all actives have a fitted effect of over 45% in size; also: potency is read from the fitted curve at half-maximal effect)
# In short: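 PR-UAS-bla HEK293T cells, 3,000 per well in medium with 2% charcoal-stripped FBS, were preincubated 6 hr at 37C, then exposed to compounds for 16 hr; viability was read as CellTiter-Glo luminescence after 30 min at room temperature.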
# [4] = qHTS assay to identify small molecule antagonists of the TGF-beta/Smad signaling pathway - cell viability counter screen (AID 1346824); also: nearly all actives have a fitted effect of over 50% in size; also: potency is read from the fitted curve at half-maximal effect
# In short: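 SBE-bla HEK 293T cells, incubated overnight, then compound plus 0.25 ng/mL TGF-beta1 (stock added) for 5 hr at 37 C. Viability was read in the same wells by CellTiter-Glo luminescence after 30 min at room temperature.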
# [5] = qHTS assay to identify small molecule agonists of the TGF-beta/Smad signaling pathway - cell viability counter screen (AID 1346829); also: nearly all actives have a fitted effect of over 45% in size; also: potency is read from the fitted curve at half-maximal effect
# In short: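 Compound-treated SBE-bla HEK 293T cells (5 hr, 37 C) were assessed for viability with CellTiter-Glo in parallel with the reporter read.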
# [6] = molecular target: Thyrotropin-releasing hormone receptor (Homo sapiens) (UniProt P34981); experiment: qHTS assay to identify small molecule antagonists of the thyrotropin-releasing hormone receptor (TRHR) signaling pathway (AID 1346877; active = well fitted inhibition curve with a large enough effect in the repeat runs, not every such curve was filed as active; also: potency is read from the fitted curve at half-maximal effect)
# Thyrotropin-releasing hormone receptor (Homo sapiens), sequence (P34981 whole entry, looked up): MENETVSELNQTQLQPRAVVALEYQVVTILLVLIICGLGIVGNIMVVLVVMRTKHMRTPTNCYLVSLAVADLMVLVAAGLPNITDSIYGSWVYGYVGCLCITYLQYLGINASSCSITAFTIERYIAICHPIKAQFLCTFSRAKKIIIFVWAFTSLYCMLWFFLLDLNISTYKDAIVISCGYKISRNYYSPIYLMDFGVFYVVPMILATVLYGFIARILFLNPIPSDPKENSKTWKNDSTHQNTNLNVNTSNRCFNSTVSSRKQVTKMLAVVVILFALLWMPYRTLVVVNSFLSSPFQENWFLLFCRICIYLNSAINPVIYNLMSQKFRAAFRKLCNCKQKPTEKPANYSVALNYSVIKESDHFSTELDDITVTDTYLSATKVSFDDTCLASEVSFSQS
# In short: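 Kinetic fluorescence (3 min, 1 s resolution) following stimulation with TRH at 1 nM final; HEK293 cells bearing human TRHR; 5 min compound preincubation at RT; concentration-response over 15 points, triplicates.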
# [7] = molecular target: Thyrotropin-releasing hormone receptor (Homo sapiens) (UniProt P34981); experiment: qHTS assay to identify small molecule agonists of the thyrotropin-releasing hormone receptor (TRHR) signaling pathway (AID 1346891; calls by dose curve; also: potency is read from the fitted curve at half-maximal effect; as to activation: series mostly up to about 58 µM)
# In short: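 TRHR-expressing HEK293 cells were plated 18 h at 37 °C/5% CO2, loaded with calcium dye 2 h at 37 °C, then given compound in DMSO; fluorescence was read kinetically for 3 min at 1 s intervals.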
# [8] = Human pregnane X receptor (PXR) small molecule agonists, qHTS cell viability counter screen (AID 1346977); also: nearly all actives have a fitted effect of over 50% in size; also: potency is read from the fitted curve at half-maximal effect
# In short: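 PXR-Luc HepG2 cells in medium with 5% charcoal-stripped FBS were pre-incubated 5hr, then exposed to compounds for 24hr at 37C. Viability was read in the same wells by CellTiter-Fluor fluorescence, reagent added after 23hr with a 1hr incubation.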
# [9] = Caspase-3/7 induction in HepG2 cells by small molecules, qHTS assay (AID 1346978); also: nearly all actives have a fitted effect of over 15% in size; also: potency is read from the fitted curve at half-maximal effect
# In short: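 Wild-type HepG2 cells, 2,000/well, settled 5 hr at 37 C and 5% CO2, then compound-treated for 17 hr; caspase-3/7 activity read by luminescent Caspase-Glo 3/7 after 30 min at room temperature.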
# [10] = Caspase-3/7 induction in CHO-K1 cells by small molecules, qHTS cell viability counter screen (AID 1346979); also: nearly all actives have a fitted effect of over 35% in size; also: potency is read from the fitted curve at half-maximal effect
# In short: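 Wild-type CHO-K1 cells were seeded at 1,500 per well, rested 5hr at 37 C, then exposed to compounds in DMSO. After 16hr, CellTiter-Fluor reagent was added and fluorescence read 1hr later as the viability measure.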
# [11] = Caspase-3/7 induction in CHO-K1 cells by small molecules, qHTS assay (AID 1346980); also: nearly all actives have a fitted effect of over 15% in size
# In short: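 Wild-type CHO-K1 cells exposed to compounds for 17hr at 37 C, 5% CO2. Caspase-3/7 activity then measured by Caspase-Glo 3/7 luminescence after 30min at room temperature.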
# [12] = Caspase-3/7 induction in HepG2 cells by small molecules, qHTS cell viability counter screen (AID 1346981); also: nearly all actives have a fitted effect of over 30% in size; also: potency is read from the fitted curve at half-maximal effect
# In short: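 In this quantitative HTS counter screen, compounds delivered in DMSO were left on unmodified HepG2 cells for 16 hr at 37 C. Viability was then determined fluorometrically with CellTiter-Fluor, in parallel with caspase-3/7 induction in the same wells.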
# [13] = molecular target: Nuclear receptor subfamily 1 group I member 2 (Homo sapiens) (UniProt O75469); experiment: Human pregnane X receptor (PXR) small molecule agonists, qHTS assay (AID 1346982); also: nearly all actives have a fitted effect of over 35% in size; also: potency is read from the fitted curve at half-maximal effect
# Nuclear receptor subfamily 1 group I member 2 (Homo sapiens), sequence (O75469 whole entry, looked up): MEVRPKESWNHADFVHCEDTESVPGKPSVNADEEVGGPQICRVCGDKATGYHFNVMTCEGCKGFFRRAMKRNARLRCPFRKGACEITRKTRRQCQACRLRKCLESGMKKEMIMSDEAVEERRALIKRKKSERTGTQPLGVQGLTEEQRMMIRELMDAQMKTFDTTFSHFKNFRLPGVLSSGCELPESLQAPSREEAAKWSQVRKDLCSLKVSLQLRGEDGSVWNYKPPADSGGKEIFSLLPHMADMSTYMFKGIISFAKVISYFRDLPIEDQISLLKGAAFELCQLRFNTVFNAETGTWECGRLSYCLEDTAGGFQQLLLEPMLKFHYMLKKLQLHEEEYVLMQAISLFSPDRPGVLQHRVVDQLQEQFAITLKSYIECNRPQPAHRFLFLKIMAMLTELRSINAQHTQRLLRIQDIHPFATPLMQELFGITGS
# In short: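 Reporter HepG2 cells expressing PXR-Luc are cultured in charcoal-stripped FBS (5%), treated with compounds for 24 hr at 37 C, and assayed by ONE-Glo luminescence after 30 min at room temperature.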
# [14] = molecular target: Acetylcholinesterase (Homo sapiens) (UniProt P22303); experiment: Acetylcholinesterase (AChE) small molecule antagonists: colormetric cell-based qHTS assay (AID 1347395; calls by dose curve; also: nearly all actives have a fitted effect of over 30% in size)
# Acetylcholinesterase (Homo sapiens), sequence (P22303 whole entry, looked up): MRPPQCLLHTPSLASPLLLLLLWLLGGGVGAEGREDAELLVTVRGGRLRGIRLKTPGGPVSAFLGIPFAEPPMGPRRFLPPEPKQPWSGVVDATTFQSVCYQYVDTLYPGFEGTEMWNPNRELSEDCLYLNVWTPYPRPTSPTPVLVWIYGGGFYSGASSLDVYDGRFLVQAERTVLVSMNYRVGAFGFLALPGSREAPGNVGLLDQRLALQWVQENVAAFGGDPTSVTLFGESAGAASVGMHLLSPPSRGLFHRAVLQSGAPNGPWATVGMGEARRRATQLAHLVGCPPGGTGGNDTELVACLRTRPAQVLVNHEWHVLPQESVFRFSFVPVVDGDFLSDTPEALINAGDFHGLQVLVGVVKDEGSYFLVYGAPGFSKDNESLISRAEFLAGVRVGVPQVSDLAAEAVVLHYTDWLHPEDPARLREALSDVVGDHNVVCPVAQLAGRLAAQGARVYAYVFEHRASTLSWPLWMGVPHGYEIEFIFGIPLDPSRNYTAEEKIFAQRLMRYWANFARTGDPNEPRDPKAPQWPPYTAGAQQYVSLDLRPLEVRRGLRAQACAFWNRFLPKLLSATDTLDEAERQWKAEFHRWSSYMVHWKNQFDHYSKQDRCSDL
# In short: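 SH-SY5Y cells, plated overnight at 37 C, were exposed to compounds for 30 min at 37 C and 5% CO2. Acetylthiocholine plus DTNB was then added, and thiocholine from endogenous AChE was quantified colorimetrically after 90 min at 37 C.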
# [15] = molecular target: Progesterone receptor (Homo sapiens) (UniProt P06401); experiment: qHTS assay to identify small molecule agonists of the progesterone receptor (PR) signaling pathway (AID 1346784; calls by dose curve; also: nearly all actives have a fitted effect of over 30% in size)
# Progesterone receptor (Homo sapiens), sequence (P06401 whole entry, looked up): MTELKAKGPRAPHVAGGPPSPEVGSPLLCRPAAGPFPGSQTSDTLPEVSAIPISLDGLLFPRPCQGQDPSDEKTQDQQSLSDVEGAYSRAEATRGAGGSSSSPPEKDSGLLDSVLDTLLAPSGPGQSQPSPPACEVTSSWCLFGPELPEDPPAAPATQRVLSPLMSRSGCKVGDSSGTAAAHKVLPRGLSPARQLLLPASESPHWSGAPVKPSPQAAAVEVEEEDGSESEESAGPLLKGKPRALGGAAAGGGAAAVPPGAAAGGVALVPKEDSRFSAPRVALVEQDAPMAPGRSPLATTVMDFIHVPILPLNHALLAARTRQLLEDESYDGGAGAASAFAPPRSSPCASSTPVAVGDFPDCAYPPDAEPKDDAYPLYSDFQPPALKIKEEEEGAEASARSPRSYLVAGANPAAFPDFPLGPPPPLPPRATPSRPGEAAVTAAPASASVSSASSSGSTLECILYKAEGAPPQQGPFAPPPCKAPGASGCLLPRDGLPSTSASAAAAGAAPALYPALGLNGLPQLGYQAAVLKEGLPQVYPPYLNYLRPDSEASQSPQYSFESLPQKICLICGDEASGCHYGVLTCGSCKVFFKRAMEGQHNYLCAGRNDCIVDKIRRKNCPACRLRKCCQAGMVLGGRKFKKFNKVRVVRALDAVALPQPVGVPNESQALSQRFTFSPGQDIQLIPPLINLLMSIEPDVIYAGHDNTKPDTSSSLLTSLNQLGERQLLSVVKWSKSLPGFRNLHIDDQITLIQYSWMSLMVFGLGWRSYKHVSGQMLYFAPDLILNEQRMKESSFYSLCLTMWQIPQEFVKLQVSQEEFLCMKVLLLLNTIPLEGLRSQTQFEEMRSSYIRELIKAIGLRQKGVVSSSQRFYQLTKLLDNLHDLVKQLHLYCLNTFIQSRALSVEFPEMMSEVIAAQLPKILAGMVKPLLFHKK
# In short: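 PR-UAS-bla HEK 293T cells carrying a UAS-driven beta-lactamase reporter were seeded in medium with 2% charcoal-stripped FBS, preincubated 6 hr at 37C, then exposed to compounds in DMSO for 16 hr; agonism was read by LiveBLAzer B/G FRET fluorescence.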
# [16] = molecular target: Progesterone receptor (Homo sapiens) (UniProt P06401); experiment: qHTS assay to identify small molecule antagonists of the progesterone receptor (PR) signaling pathway (AID 1346795; active = well fitted inhibition curve with a large enough effect in the signal ratio in the repeat runs, not every such curve was filed as active; the % refers to the signal ratio; also: potency is read from the fitted curve at half-maximal effect)
# In short: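 PR-UAS-bla HEK293T cells carrying a UAS-driven beta-lactamase reporter were plated in medium with 2% charcoal-stripped FBS and rested 6 hr at 37C. Compounds were added with 1 nM R5020 (final) for 16 hr, then FRET substrate loaded 2 hr at room temperature.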
# [17] = qHTS assay to identify small molecule agonists of the TGF-beta/Smad signaling pathway (AID 1346859; active = well fitted activation curve with a large enough effect in the signal ratio in the repeat runs, not every such curve was filed as active; the % refers to the signal ratio; also: series mostly up to about 77 µM)
# In short: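 HEK 293T cells stably carrying a beta-lactamase reporter driven by the Smad binding element were seeded overnight, exposed to DMSO-dissolved compounds for 5 hr at 37 C, 5% CO2, then loaded with FRET substrate for 2 hr at room temperature.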
# [18] = molecular target: Nuclear receptor subfamily 1 group I member 2 (Rattus norvegicus) (UniProt Q9R1A7); experiment: Rat pregnane X receptor (rPXR) activation by small molecules, qHTS assay (AID 1346983); conditions: rPXR luciferase reporter cells, One-Glo luminescence, 24 h; max activation: stronger effect = higher value; also: nearly all actives have a fitted effect of over 20% in size
# Nuclear receptor subfamily 1 group I member 2 (Rattus norvegicus), sequence (Q9R1A7 whole entry, looked up): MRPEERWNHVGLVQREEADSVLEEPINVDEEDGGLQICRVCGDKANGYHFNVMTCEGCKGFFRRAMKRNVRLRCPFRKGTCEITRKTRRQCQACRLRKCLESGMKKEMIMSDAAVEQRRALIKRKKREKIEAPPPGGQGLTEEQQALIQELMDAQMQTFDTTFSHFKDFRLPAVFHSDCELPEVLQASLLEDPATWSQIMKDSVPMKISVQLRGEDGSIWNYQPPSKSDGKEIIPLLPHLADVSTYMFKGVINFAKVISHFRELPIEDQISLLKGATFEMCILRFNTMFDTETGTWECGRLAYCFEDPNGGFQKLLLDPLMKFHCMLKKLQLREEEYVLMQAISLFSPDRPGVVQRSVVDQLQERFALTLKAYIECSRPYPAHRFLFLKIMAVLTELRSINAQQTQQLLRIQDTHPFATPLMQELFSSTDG
# In short: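 Cell-based rPXR activation assay: rPXR cells, 2,000 per well, rested 5hr at 37 C, then exposed to compounds in DMSO for 24 hr at 37 C. Luciferase activity read by One-Glo luminescence after 30 min at room temperature.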
# [19] = molecular target: Nuclear receptor subfamily 1 group I member 2 (Homo sapiens) (UniProt O75469); experiment: CYP3A4 induction through human pregnane X receptor (PXR) by small molecules, qHTS assay (AID 1346984); also: potency is read from the fitted curve at half-maximal effect; nearly all actives have a fitted effect of over 40% in size
# In short: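 Induction measured in HepG2-based DPX-2 cells co-expressing human PXR and a CYP3A4 promoter-driven luciferase. After a 24-hour compound exposure, cells received CYP3A4 luciferin substrate at 3uM final for 3 hours, and light output was then recorded.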
# [20] = molecular target: Nuclear receptor subfamily 1 group I member 2 (Homo sapiens) (UniProt O75469); experiment: Human pregnane X receptor (PXR) activation by small molecules, qHTS assay (AID 1346985); also: nearly all actives have a fitted effect of over 40% in size
# In short: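 DPX-2 cells (HepG2 co-transfected with a PXR response element and a CYP3A4-promoter luciferase construct) were seeded at 2,000 per well, rested 5 hr at 37C, then exposed to DMSO-dissolved compounds for 24 hr. Activation was read as luciferase luminescence.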
SMILES,Potency [1],Potency [2],Potency [3],Potency [4],Potency [5],Potency [6],Potency [7],Potency [8],Potency [9],Potency [10],Potency [11],Potency [12],Potency [13],Potency [14],Potency [15],Potency [16],outcome [17],max activation [18],Potency [19],Potency [20]
C[C@@H]1CC[C@@]2(OC1)O[C@H]1[C@@H](O)[C@H]3[C@@H]4CC[C@H]5C[C@@H](O[C@@H]6O[C@H](CO)[C@H](O[C@@H]7O[C@H](CO)[C@@H](O)[C@H](O[C@@H]8OC[C@@H](O)[C@H](O)[C@H]8O)[C@H]7O[C@@H]7O[C@H](CO)[C@@H](O)[C@H](O[C@@H]8O[C@H](CO)[C@@H](O)[C@H](O)[C@H]8O)[C@H]7O)[C@H](O)[C@H]6O)[C@H](O)C[C@]5(C)[C@H]4CC[C@]3(C)[C@H]1[C@@H]2C,72.8 µM (active),16.3 µM (active),14.5 µM (active),23.2 µM (active),20.7 µM (active),0.804 µM (active),0.655 µM (active),10.3 µM (active),inactive,4.59 µM (active),inactive,36.5 µM (active),inactive,inactive,–,–,–,–,–,–
Cn1cc(C2=C(c3cn(C4CCN(Cc5ccccn5)CC4)c4ccccc34)C(=O)NC2=O)c2ccccc21,inactive,–,–,inactive,inactive,–,–,–,inactive,10.6 µM (active),inactive,10.6 µM (active),inactive,inactive,inactive,–,–,–,–,–
Clc1ccc(C(c2ccc(Cl)cc2)C(Cl)(Cl)Cl)cc1,inactive,inactive,–,inactive,55.3 µM (active) and inactive,inactive,inactive,inactive,inactive,69.1 µM (active) and inactive,inactive,inactive,17.4 µM (active) and 13.3 µM (active),inactive,–,7.7 µM (active) and 5.96 µM (active),inactive,8.77% (inactive),22.4 µM (active),inactive
COP(=S)(OC)Oc1cc(Cl)c(Br)cc1Cl,inactive,–,–,–,inactive,inactive,inactive,–,inactive,–,inactive,inactive,12.2 µM (active),–,inactive,–,inactive,–,–,–
CCN(CC)C(=S)[S-].CCN(CC)C(=S)[S-].[Zn+2],12.1 µM (active),1.21 µM (active),–,12.2 µM (active),38.6 µM (active),–,–,–,1.08 µM (active),2.41 µM (active),–,27.1 µM (active),4.29 µM (active),inactive,–,–,inactive,–,–,–
O=C(O)COc1nc(Cl)c(Cl)cc1Cl,inactive,–,27.9 µM (active),inactive,–,inactive,inactive,–,inactive,–,inactive,–,inactive,inactive,–,–,–,–,–,–
Nc1ccc(Sc2ccc(N)cc2)cc1,inactive,–,–,–,inactive,inactive,inactive,–,inactive,inactive,inactive,–,34.4 µM (active),inactive,–,–,inactive,–,–,–
ClC1=C(Cl)[C@]2(Cl)[C@@H]3[C@@H]4C[C@@H]([C@H]5O[C@@H]45)[C@@H]3[C@@]1(Cl)C2(Cl)Cl,inactive,–,–,–,–,–,–,–,–,61.1 µM (active),–,–,13.7 µM (active),inactive,–,–,–,–,–,–
Clc1ccc(C(Cl)(Cl)Cl)c(Cl)c1,inactive,48.9 µM (active),–,inactive,inactive,inactive,inactive,inactive,inactive,inactive,inactive,inactive,inactive,inactive,–,–,inactive,–,–,–
CCOCn1c(-c2ccc(Cl)cc2)c(C#N)c(Br)c1C(F)(F)F,8.63 µM (active),12.2 µM (active),12.2 µM (active),–,–,inactive,inactive,0.864 µM (active),inactive,2.73 µM (active),inactive,–,1.37 µM (active),inactive,–,–,–,–,–,–
CC(C)OC(=S)S,inactive,7.7 µM (active),–,inactive,inactive,inactive,inactive,inactive,inactive,27.3 µM (active),–,–,17.2 µM (active),inactive,–,–,inactive,–,–,–
O=C(CBr)c1ccc(O)cc1,inactive,–,–,–,inactive,inactive,inactive,inactive,inactive,–,inactive,inactive,inactive,inactive,–,–,inactive,–,–,–
CC(=O)OC1(c2ccccc2)CCN(CCc2ccccc2)CC1,–,inactive,inactive,inactive,inactive,inactive,inactive,–,inactive,inactive,inactive,inactive,11.1 µM (active),inactive,inactive,–,inactive,–,–,–
